For four compounds, composite z-score and z-score results are on record in PubChem BioAssay.

A short description of assay [1]: compounds binding Alexa647 anti-His antibody – biochemical, small-molecule microarray, 635 nm fluorescence, artefact control for SMM control protein annotation, primary screen (AID 1128).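 Also: score merges feature fluorescence with signal-to-noise for each printed compound spot.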 The note with it: higher = more signal.
The test system of assay [2] is Human papillomavirus type 1a E7 protein (residues 1-88). Nature of the assay: HPV1a E7 small-molecule binders, primary screen, biochemical, small-molecule microarray, residues 1-88, 635 nm (AID 1129). The note with it: small-molecule microarray binding, fluorescence 635 nm; higher = more signal.
Assay [3] has as its target Focal adhesion kinase 1 (Homo sapiens) (UniProt Q05397). Nature of the assay: PTK2 protein binding on printed compound slides – biochemical, small-molecule microarray, 635/667 nm fluorescence, BSA, DTT, primary screen (AID 1130).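 Also: composite of spot emission at 667 nm and signal to noise over triplicate slides.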 The note with it: 635 nm fluorescence, higher = more signal.
Assay [4] concerns Fibrinogen (Alexa647-labelled). Nature of the assay: Alexa647-fibrinogen binding to printed small molecules – biochemical, small-molecule microarray, 635/667 nm fluorescence, artefact control for SMM control-protein annotation, profiling panel (AID 1131).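 Also: z-score merges 667 nm fluorescence with per-spot signal-to-noise over triplicate slides.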 The note with it: fibrinogen-A647 binding fluorescence, higher = more signal.
For assay [5], the target named is Follistatin (Homo sapiens) (UniProt P19883). Nature of the assay: FST protein binding to printed compounds – biochemical, small-molecule microarray, 635/667 nm fluorescence, primary screen (AID 1132). The settings on record: 635 nm fluorescence, higher = more signal.
Sequence of Follistatin (Homo sapiens) (P19883 whole entry, looked up): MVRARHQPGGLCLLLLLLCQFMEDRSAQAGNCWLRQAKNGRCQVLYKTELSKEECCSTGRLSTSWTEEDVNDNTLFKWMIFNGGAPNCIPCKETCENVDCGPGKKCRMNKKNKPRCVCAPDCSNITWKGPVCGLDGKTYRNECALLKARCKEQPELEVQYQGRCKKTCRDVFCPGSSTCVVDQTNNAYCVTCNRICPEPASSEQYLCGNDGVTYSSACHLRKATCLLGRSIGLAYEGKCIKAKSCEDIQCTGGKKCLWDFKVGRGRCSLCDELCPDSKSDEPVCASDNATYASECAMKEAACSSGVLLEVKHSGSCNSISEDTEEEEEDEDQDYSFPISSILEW
Assay [6] deals with Fibroblast growth factor 2 (Homo sapiens) (UniProt P09038). The assay is described as follows: basic fibroblast growth factor binding to printed compounds – biochemical, small-molecule microarray, 635/667 nm fluorescence, primary screen (AID 1133). The note with it: FGF2, fluorescence 635/667, higher = more signal.
Sequence of Fibroblast growth factor 2 (Homo sapiens) (P09038 whole entry, looked up): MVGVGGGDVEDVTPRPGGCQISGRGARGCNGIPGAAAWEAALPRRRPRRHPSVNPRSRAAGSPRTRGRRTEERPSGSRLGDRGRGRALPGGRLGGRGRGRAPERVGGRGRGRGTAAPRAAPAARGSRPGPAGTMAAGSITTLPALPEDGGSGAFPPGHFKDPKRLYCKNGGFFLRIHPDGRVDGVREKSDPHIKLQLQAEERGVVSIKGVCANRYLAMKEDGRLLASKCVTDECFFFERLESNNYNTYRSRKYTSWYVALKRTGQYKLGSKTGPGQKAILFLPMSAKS
The nature of assay [7]: JC-1 mitochondrial potential readout, lung cancer cells – cell-based, A549, JC-1 fluorescence, basal, 24 h, 100 nL, profiling panel (AID 1138).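 Also: A549 lung adenocarcinoma cells under basal conditions with no added stimulus; test concentration not given here.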 The note with it: higher = more signal.
In assay [8] the test system is Lefty1. Nature of the assay: Lefty1 protein binding to printed compounds – biochemical, small-molecule microarray, 635/667 nm fluorescence, primary screen (AID 1139). The note with it: fluorescence 635/667, higher = more signal.
In assay [9] the test system is wheat germ agglutinin (Triticum aestivum), Alexa647-labelled. Nature of the assay: Alexa647-WGA lectin binding to printed small molecules – biochemical, small-molecule microarray, 635/667 nm fluorescence, artefact control for SMM control-protein annotation, profiling panel (AID 1140).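 Also: score merges 667 nm feature emission with signal to noise over triplicate slides.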 The note with it: WGA-A647 binding, 635 nm fluorescence, higher = more signal.
Assay [10] addresses Luciferin 4-monooxygenase (Photinus pyralis) (UniProt P08659). The assay is described as follows: inhibition of purified Photinus pyralis luciferase – biochemical, luminescence, purified enzyme, 2006 set, primary screen (AID 1141).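 Also: cell-free assay with purified firefly luciferase at 100 ng per well in PBS; test concentration not given here.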 The settings on record: purified firefly luciferase, SteadyGlo luminescence, 30 min; higher = more signal, called active from +8 up or from −8 down.

Assay [11] deals with Wnt5a (protein binding on small-molecule microarray). Nature of the assay: small molecules binding Wnt5a protein – biophysical, small-molecule microarray, 635/667 nm fluorescence, primary screen (AID 1142).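 Also: fluorescence read at 667 nm with signal to noise per printed feature.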 The settings on record: 635 nm fluorescence, higher = more signal.
The nature of assay [12]: ATP-based viability of Huh7 replicon cells – cell-based, CellTiter-Glo luminescence, basal, 48 h, cytotoxicity control for HCV replication inhibitor project, primary screen (AID 1143).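 Also: Huh7 hepatoma cells carrying a hepatitis C replication reporter with no stimulus; test concentration not given here.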 The settings on record: higher = more signal, called active from +8 up or from −8 down.
Assay [13] can be described thus: Pseudomonas biofilm growth suppression – PAO1 strain, BacTiter-Glo luminescence, LB-PBS, primary screen (AID 1144). The settings on record: P. aeruginosa PAO1 biofilm, 12 h, higher = more signal.
Assay [14] can be described thus: basal CRE-LacZ reporter activity in PC12 – cell-based, unstimulated, primary screen (AID 1145). The note with it: no forskolin, luminescence, 4.5 h, higher = more signal, called active from +8 up or from −8 down.
The nature of assay [15]: forskolin-driven CRE-LacZ activity in PC12 – cell-based, CRE-LacZ reporter, forskolin-stimulated, primary screen (AID 1146).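 Also: PC12 cells with 6xCRE LacZ reporter stimulated by forskolin 10 µM; beta-galactosidase reporter signal reflecting CREB driven transcription.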 The note with it: luminescence, 4.5 h, higher = more signal, called active from +8 up or from −8 down.
For assay [16], the target named is Streptavidin (Streptomyces avidinii) (UniProt P22629). Nature of the assay: compounds binding control protein streptavidin – biophysical, small-molecule microarray, 635/667 nm fluorescence, artefact control for SMM compound annotation, primary screen (AID 1147).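 Also: signal reflects streptavidin binding to arrayed compounds as a control protein.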 The settings on record: higher = more signal.
Sequence of Streptavidin (Streptomyces avidinii) (P22629 whole entry, looked up): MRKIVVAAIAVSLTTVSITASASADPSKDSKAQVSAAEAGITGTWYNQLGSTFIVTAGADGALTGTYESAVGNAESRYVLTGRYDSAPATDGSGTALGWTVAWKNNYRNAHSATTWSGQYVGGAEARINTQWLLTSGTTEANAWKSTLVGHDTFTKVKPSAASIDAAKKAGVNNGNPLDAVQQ
Assay [17] can be described thus: probe aInhba binding on compound microarray – biochemical, small-molecule microarray, 635/667 nm fluorescence, primary screen (AID 1148).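 Also: score merges 667nm spot fluorescence with signal-to-noise for antibody binding to printed compounds.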 The settings on record: higher = more signal.
In assay [18] the target is Torsin-1A (Homo sapiens) (UniProt O14656). Nature of the assay: TOR1A wild-type binding on microarray – cell lysate, small-molecule microarray, lysate, 635/667 nm, primary screen (AID 1149). The note with it: COS7 hTOR1A-WT lysate, 635 nm fluorescence, higher = more signal.
Sequence of Torsin-1A (Homo sapiens) (O14656 whole entry, looked up): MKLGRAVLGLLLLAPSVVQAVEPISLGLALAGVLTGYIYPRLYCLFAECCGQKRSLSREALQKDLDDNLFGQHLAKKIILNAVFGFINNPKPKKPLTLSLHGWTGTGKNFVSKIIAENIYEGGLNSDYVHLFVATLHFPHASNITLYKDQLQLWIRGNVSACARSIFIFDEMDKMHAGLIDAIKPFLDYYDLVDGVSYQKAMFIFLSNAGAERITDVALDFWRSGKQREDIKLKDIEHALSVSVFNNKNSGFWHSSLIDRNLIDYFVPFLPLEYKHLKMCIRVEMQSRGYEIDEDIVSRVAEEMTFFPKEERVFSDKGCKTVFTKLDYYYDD
The target is the same in assay [19]. The assay is described as follows: torsin A mutant lysate binding on microarrays – cell lysate, small-molecule microarray, COS7 lysate, 635/667 nm fluorescence, primary screen (AID 1150).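 Also: score pools 667 nm emission and signal to noise measuring lysate protein binding.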 The note with it: COS7 hTOR1A mutant lysate, 635 nm fluorescence, higher = more signal.
In assay [20] the test system is Sonic hedgehog protein (Shh). Nature of the assay: Sonic hedgehog microarray binding compounds – biochemical, small-molecule microarray, 635/667 nm fluorescence, primary screen (AID 1151).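 Also: Shh protein binding to compounds spotted on small-molecule microarray slides; score combines spot fluorescence intensity with signal-to-noise across triplicate slides.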 The settings on record: 635 nm fluorescence, higher = more signal.

“And” between values parts separate entries of the source, which are not always exact repeats. Equal values may be shown once. The source made the active and inactive calls. Unless noted, no rule for the calls is given here.

Sequence of Focal adhesion kinase 1 (Homo sapiens) (Q05397 whole entry, looked up): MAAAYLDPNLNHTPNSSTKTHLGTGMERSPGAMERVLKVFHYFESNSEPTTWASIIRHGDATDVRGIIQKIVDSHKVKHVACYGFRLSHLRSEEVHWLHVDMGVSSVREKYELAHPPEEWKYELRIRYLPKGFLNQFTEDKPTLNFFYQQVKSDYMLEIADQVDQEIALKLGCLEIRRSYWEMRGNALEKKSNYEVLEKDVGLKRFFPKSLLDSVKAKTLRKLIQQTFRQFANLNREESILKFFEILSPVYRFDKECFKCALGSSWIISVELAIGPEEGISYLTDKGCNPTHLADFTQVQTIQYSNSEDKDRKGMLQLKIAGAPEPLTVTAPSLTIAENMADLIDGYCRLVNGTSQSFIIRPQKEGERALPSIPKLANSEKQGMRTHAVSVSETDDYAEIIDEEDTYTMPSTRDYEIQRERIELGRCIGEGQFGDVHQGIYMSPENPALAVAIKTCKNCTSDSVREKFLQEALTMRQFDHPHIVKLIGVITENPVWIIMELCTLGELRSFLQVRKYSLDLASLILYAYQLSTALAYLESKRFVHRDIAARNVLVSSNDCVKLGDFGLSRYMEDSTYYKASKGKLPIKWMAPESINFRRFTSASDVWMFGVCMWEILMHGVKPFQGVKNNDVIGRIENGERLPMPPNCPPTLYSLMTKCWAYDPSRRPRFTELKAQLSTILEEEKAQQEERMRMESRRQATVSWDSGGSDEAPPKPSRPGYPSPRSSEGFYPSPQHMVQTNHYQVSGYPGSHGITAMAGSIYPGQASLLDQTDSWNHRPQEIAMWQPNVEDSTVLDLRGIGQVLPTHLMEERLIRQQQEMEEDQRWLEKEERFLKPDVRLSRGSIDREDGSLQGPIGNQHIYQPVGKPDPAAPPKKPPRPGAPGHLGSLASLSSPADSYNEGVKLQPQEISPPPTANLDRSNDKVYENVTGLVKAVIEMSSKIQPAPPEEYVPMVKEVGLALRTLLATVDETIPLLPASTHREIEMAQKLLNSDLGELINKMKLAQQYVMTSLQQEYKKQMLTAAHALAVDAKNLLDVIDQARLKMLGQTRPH
Sequence of Luciferin 4-monooxygenase (Photinus pyralis) (P08659 whole entry, looked up): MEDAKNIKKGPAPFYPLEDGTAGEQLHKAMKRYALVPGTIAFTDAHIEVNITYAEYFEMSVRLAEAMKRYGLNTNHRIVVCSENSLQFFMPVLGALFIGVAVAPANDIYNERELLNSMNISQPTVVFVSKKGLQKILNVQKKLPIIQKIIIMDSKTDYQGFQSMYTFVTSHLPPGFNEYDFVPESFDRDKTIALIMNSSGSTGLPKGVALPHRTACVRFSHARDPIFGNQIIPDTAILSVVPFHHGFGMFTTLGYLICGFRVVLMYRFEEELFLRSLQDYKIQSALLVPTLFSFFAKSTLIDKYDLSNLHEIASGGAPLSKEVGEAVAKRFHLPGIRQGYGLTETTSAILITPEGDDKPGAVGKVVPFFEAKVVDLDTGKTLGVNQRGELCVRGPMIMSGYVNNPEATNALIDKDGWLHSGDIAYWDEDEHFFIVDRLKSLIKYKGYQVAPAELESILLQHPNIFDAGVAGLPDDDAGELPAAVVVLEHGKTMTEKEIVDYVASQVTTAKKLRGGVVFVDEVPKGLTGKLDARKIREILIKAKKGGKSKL

In the case of `CC(C)OC(=O)C=C1C[C@@H](c2ccccc2)O[C@@H](c2ccccc2)O1`, the composite z-score in assay [1] was 0.871 and 1.47; in assay [2] it was 1.23 and 1.25; in [3] it was 0.255 and 0.796; in assay [4] it was 0.977 and 0.962; in assay [5], 1.26 and 1.31; in [6], 1.42 and 1.02. The composite z-score in assay [8] is 1.11 and 1.31; in assay [9], 0.824 and 1.3; in [11], 0.706 and 0.731; in assay [16], 1.35 and 1.85; in assay [17], 0.122 and 0.234; in assay [18] it was 1.55 and 1.19. Also, the composite z-score was 1.57 and 1.46 in assay [19]; 1.67 and 0.885 in [20]. Besides, the z-score in assay [7] was 1.55 and 0.229; in [10], 0.992 (inactive) and -0.692 (inactive); in assay [12], -1.4 (inactive) and -2.03 (inactive); in assay [13], -0.804 (inactive) and -1.18 (inactive); in [14] it was 0.836 (inactive) and -0.0879 (inactive); in [15], -0.127 (inactive) and 3.16 (inactive).
Consider `CO[C@@H]1COC(=O)CC=C[C@H](C)[C@@H](NS(=O)(=O)c2ccc(C)cc2)COC(=O)CC=C[C@@H]1C`, for which the composite z-score in assay [1] was 0.395 and -0.145; in assay [2], 0.214 and -0.651; in assay [3], -0.0379 and -0.578; in assay [4], 0.0363 and -2.26; in [5], 0.407 and 1.42; in assay [6] it was 1.16 and 1.17. Besides, the composite z-score in assay [8] is 1.32 and 0.9; in [9] it was 0.216 and -0.0758; in assay [11], 0.123 and 0.0913; in [16], 0.167 and 0.162; in assay [17], -0.159 and -0.179; in [18], 0.318 and 2.3. The composite z-score in assay [19] was 0.505 and 1.55; in assay [20], 1.43 and 2.1. Further, the z-score in [7] was 1.66 and -1.16; in assay [10], -0.439 (inactive) and 1.32 (inactive); in assay [12], -0.142 (inactive) and -0.867 (inactive); in assay [13] it was -0.675 (inactive) and -1.19 (inactive); in [14] it was -0.743 (inactive) and 0.42 (inactive); in assay [15], -0.881 (inactive) and 0.764 (inactive).
As to `C=CCN(C(=O)C1N(C(C)(C)CO)C(=O)C2C(C(=O)O)C3C=CC21O3)c1ccc(OC)cc1` (stereo not given), the composite z-score in assay [1] was -2.21 and -2.2; in [2], -1.08 and -1.45; in [3], -0.488 and -0.747; in assay [4], -1.1 and -1.88; in assay [5], -2.74 and -3.18; in assay [6], -2.91 and -2.56. For the same compound, the composite z-score is -2.07 and -3.54 in [8]; -1.08 and -2.01 in assay [9]; -0.737 and -0.572 in assay [11]; -1.73 and -1.67 in [16]; -0.227 and -0.38 in assay [17]; -2.67 and -1.85 in [18]. Further, the composite z-score was -1.25 and -2.3 in assay [19]; -0.639 and -2.16 in [20]. In addition, the z-score in assay [7] is 0.869 and 0.79; in assay [10] it was -2.06 (inactive) and -1.09 (inactive); in [12] it was -0.265 (inactive) and -0.156 (inactive); in [13], 1.42 (inactive); in [14], -0.761 (inactive) and -0.501 (inactive); in assay [15], -1.27 (inactive) and -0.62 (inactive).
In the case of `C[C@@H]1CC[C@@H](C(=O)O)N[C@H]1c1ccc(-c2ccco2)cc1`, the composite z-score in assay [1] is 0.893; in assay [2], -0.253; in assay [3], 0.0242; in assay [4], 1.02; in assay [5], 1.32; in assay [6], 1.14. In addition, the composite z-score in assay [8] is 1.18; in assay [9] it was 0.589; in assay [11], 0.266; in [16], 0.192; in assay [17], -0.0791; in [18], 1. The composite z-score stood at 0.406 in assay [19] and 0.611 in assay [20]. The z-score is 1.41 in assay [7]; -0.906 (inactive) in assay [10]; 0.0233 (inactive) in assay [12]; -0.778 (inactive) in assay [13]; -0.339 (inactive) in assay [14]; -0.885 (inactive) in [15].
